Hits are enriched below; roughly 8.9% of the tested compounds scored in any of these assays.
HPGD inh = qHTS Assay for Inhibitors of HPGD (15-Hydroxyprostaglandin Dehydrogenase) | purified HPGD, NADH fluorescence kinetic, PGE2 substrate | Potency, µM, for inactives: at the top dose activity change, negative = inhibition, usual class: inhibitors | actives 4.3% (n = 150,000) | AID 894, 2007; active means well fitted inhibition curve with a large enough effect, not every such curve was filed as active; inconclusive means small, poorly fitted or top-dose-only effect, or another doubt; inactive means no such curve, though single readings can be large or run the other way; further: potency means the concentration at half of the fitted maximal effect
Target sequence (P15428 whole entry, looked up): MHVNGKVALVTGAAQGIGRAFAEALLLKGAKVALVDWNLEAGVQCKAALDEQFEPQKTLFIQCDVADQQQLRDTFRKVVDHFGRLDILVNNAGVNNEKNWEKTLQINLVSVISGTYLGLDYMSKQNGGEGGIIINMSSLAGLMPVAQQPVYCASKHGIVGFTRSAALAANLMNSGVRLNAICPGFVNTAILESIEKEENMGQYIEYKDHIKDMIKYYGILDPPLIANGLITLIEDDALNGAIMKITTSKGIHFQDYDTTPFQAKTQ
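NADH formation kinetics: reaction with 30 uM PGE2 and 1 mM NAD+ (final), 20 nM enzyme, Tris-HCl pH 8 with Tween 20, after 15 min compound preincubation at room temperature. Fluorescence change, last versus first of five reads.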
12-hLO inh = qHTS Assay for Inhibitors of 12-hLO (12-human lipoxygenase); Polyunsaturated fatty acid lipoxygenase ALOX12 (Homo sapiens), P18054; AID 1452, 2008; actives 0.12% (n = 150,000); purified 12-hLO, xylenol orange hydroperoxide absorbance; Potency, µM (highest dose often 57.1 µM), for the others: top-dose activity change, negative = inhibition, actives largely listed as inhibitors; further: potency means the concentration at half of the fitted maximal effect; nearly all actives have a fitted effect of over 55% in size
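150 nM 12hLO, 25 mM Hepes pH 7.0 + 0.01% Triton X-100; cpd preinc 15 min RT; 40 uM arachidonic acid, 30 min RT; Fe-XO 30 min; A573/A405 ratio as read-out.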
ALDH1A1 block = qHTS Assay for Inhibitors of Aldehyde Dehydrogenase 1 (ALDH1A1); actives 7.3% (n = 220,000); AID 1030, 2008; Aldehyde dehydrogenase 1A1 (Homo sapiens), P00352; Purified ALDH1A1, NADH fluorescence, propionaldehyde substrate; Potency, µM (top dose mostly 75.3 µM), for the others: at the top dose activity, negative = inhibition, usual class: inhibitors; active means well fitted inhibition curve with a large enough effect, not every such curve was filed as active; inconclusive means small, poorly fitted or top-dose-only effect, or another doubt; inactive means no such curve, though single readings can be large or run the other way;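 further: potency means the concentration at half of the fitted maximal effect; plate controls were no enzyme wells and a reference inhibitor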
NPSR antagonist = qHTS Assay for Antagonists of the Neuropeptide S Receptor: cAMP Signal Transduction; Potency, µM (top dose mostly 38.3 µM), inactives show top-dose activity change, negative = inhibition, usual class: inhibitors; AID 1461, 2008; actives 1% (n = 220,000); CHO-NPSR cells, cAMP TR-FRET, antagonist mode; Q6W5P4; further: potency means the concentration at half of the fitted maximal effect; nearly all actives have a fitted effect of over 50% in size
IMPase cell inh = qHTS Assay for Identifying the Cell-Membrane Permeable IMPase Inhibitors; Inositol monophosphatase 1 (Rattus norvegicus), P97697; CHO-M1 cells, IP1 accumulation, HTRF TR-FRET ratio; inhibition (IP1 accumulation), % at 46.1 µM; 120,000 tested, under 10 active; AID 901, 2007; active means well fitted curve in the direction sought with a large enough effect in the signal ratio, not every such curve was filed as active; inconclusive means small, poorly fitted or top-dose-only effect, or a change in a side signal; inactive means no such curve, though single readings can be large or run the other way; the % refers to the signal ratio;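 further: cells stimulated with carbachol in lithium chloride buffer; plate controls were DMSO basal wells for no effect and reference inhibitor wells for full effect; higher means more IMPase inhibition seen as more IP1 and lower FRET ratio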
Target sequence (P97697 whole entry, looked up): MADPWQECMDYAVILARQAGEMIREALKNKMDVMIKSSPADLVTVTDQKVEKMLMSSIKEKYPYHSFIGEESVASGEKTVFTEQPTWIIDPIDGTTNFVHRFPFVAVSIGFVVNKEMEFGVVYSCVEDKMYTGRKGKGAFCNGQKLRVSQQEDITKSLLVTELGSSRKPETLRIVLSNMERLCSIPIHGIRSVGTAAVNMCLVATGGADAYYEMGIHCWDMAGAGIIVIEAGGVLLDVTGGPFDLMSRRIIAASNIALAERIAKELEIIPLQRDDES
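In this qHTS, compounds (final up to 46 uM) act on CHO-M1 cells that are then activated through the M1 receptor with carbachol, in pH 7.4 buffer containing 50 mM LiCl, for 30 min. IP1 accumulation is quantified by the IP-One immunoassay.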
IMPase Li inh = qHTS Assay for Identifying the Cell-Membrane Permeable IMPase Inhibitors: Potentiation with Lithium; CHO-M1 cells, IP1 TR-FRET (IP-One), carbachol + lithium; Potency, µM (highest dose often 59.4 µM), for inactives: top-dose activity, negative = IMPase inhibition, most hits filed as inhibitors; actives 0.35% (n = 210,000); AID 1457, 2008;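 further: IP1 builds up when IMPase is blocked and the TR-FRET signal falls; potency means the concentration at half of the fitted maximal effect; plate controls were basal vehicle for no effect and high inhibitor control for full effect; nearly all actives have a fitted effect of over 50% in size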
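Concentration–response in CHO-M1 cells, lithium-potentiated; 30 min at 37C. IP1 detected by competitive TR-FRET after 10 min lysis at RT. Hill-fitted AC50.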
* marks the source's active call; other numbers are inactive results; ? = inconclusive; nt = not tested or not shown; [ ] = remark or other dose. Unless noted, the call rests on the fitted dose curve; in most records, active means well fitted curve in the direction sought with a large enough effect; inconclusive means small, poorly fitted or top-dose-only effect, or another doubt; inactive means no such curve, though single readings can be large; an effect the other way counts as inactive or inconclusive. Unless noted, on the % scale 0 is the no-effect control and ±100 the full control effect.

SMILES	HPGD inh	12-hLO inh	ALDH1A1 block	NPSR antagonist	IMPase cell inh	IMPase Li inh
CC(=O)NC(=S)Nc1ccc2oc(=O)ccc2c1	nt	nt	8.9µM*	-8%	nt	nt
Cc1nn2c3ccccc3n(CC(=O)c3cccs3)c2nc1=O	nt	nt	-10%	21%	nt	4µM*
COc1ccc(C)cc1NC(=O)C(=O)NCc1ccncc1	nt	-3%	18µM*	-10%[46.1 µM]	1	nt
CCc1ccc(-c2nc(CSCC(=O)NCCCN3CCCC3=O)c(C)o2)cc1	-15%	2%	-4%	-3%[46.1 µM]	0	2%[38.3 µM]
CN(C)c1nc(N(C)C)nc(N2CC(=O)N(c3ccccc3)C2=N)n1	nt	nt	1.4µM*	-25%	nt	3%
CC(NC1CCCCC1)C(=O)NN=C(c1ccccc1)c1ccccc1 (centres undefined)	nt	nt	3.5µM*	?	nt	18%
Cn1c(=O)cc(OCCCC(=O)N2CCCCC2)c2ccccc21	7.1µM*	1%	-4%	3%[46.1 µM]	10	8%
O=C(O)c1ccc2c(c1)C(=O)/C(=C/c1ccccc1)C2=O	13µM*	-1%	-15%	-11%	nt	3%
Cn1c(=O)n(C)c2cc(C(=O)c3ccccc3)ccc21	-14%	0%	7.9µM*	-9%[46.1 µM]	14	17%[38.3 µM]
CCOC(=O)c1cc(-c2ccc(N)cc2)sc1N	-8%	-11%	28µM*	-10%[46.1 µM]	9	25%[38.3 µM]
COc1ccc(/C=C(/NC(=O)c2ccc(OC)c(OC)c2)C(=O)NCCc2c[nH]c3ccccc23)cc1	?	0%	2%	4%	nt	-10%
CCN(CC)C(=O)C(C)OC(=O)COc1ccc(Cl)cc1C (centres undefined)	-6%	-1%	6%	6%[46.1 µM]	9	-5%[38.3 µM]
CC1Cc2ccccc2N1C(=O)c1ccc(N2CCCC2)c([N+](=O)[O-])c1 (centres undefined)	-20%	0%	13µM*	-23%	-9	16%
CC1CCCN(C(=S)SCC(=O)c2cc(Br)cc(Br)c2O)C1 (centres undefined)	nt	nt	25µM*	43%	nt	14%
CC(C)Oc1ccc(N2CC(C(=O)Nc3ccc(N4CCOCC4)cc3)CC2=O)cc1 (centres undefined)	-19%	-4%	?	2%	6	-7%
CC(C)(C)c1ccc(/C=C/C(=O)N2CCCCC2)cc1	nt	nt	?	-55%	nt	9%
Cc1noc(NS(=O)(=O)c2ccc(NC(=O)CSc3nc4ccccc4s3)cc2)c1C	28µM*	-11%	10µM*	-9%[46.1 µM]	-3	13%[38.3 µM]
CC(=O)c1sc(-c2ccccn2)nc1C	nt	nt	?	24%	nt	-8%
CCOc1ccccc1OCCC(=O)Nc1ccc(F)c(Cl)c1	1%	1%	1%	-10%	nt	5%
COc1ccc(NC(=S)Nc2ccc3nc(C)c(C)nc3c2)cc1	-8%	-4%	-3%	-8%[46.1 µM]	-1	4%[38.3 µM]
Cc1c(C(=O)N2CCC(Cc3ccccc3)CC2)cccc1[N+](=O)[O-]	nt	nt	0%	-5%	nt	2%
Cc1ccccc1OCc1nc2ccc(S(=O)(=O)N3CCOCC3)cc2[nH]1	14µM*	2%	10µM*	-11%[46.1 µM]	0	-5%[38.3 µM]
O=C(NNS(=O)(=O)c1ccccc1[N+](=O)[O-])c1ccc(F)cc1	nt	nt	-10%	-9%	nt	3%
CC(=O)Oc1oc(-c2ccccc2)nc1C=Nc1ccccc1	16µM*	0%	18µM*	4%[46.1 µM]	3	7%[38.3 µM]
COc1cc(CN2CCCC(CO)(Cc3cccc(Cl)c3)C2)cc2c1OCO2 (centres undefined)	nt	nt	?	14%	nt	28%
COc1ccc(C(=O)c2ccc(N3CCOCC3)cc2)c(OC)c1	nt	-13%	1.1µM*	-26%[46.1 µM]	-9	nt
Cc1cc(-c2ccc(N=Nc3cc(S(=O)(=O)O)c4ccccc4c3N)c(C)c2)ccc1N=Nc1cc(S(=O)(=O)O)c2ccccc2c1N	?	?	?	nt	nt	-2%

Screening results deposited in PubChem BioAssay by National Center for Advancing Translational Sciences (NCATS).
